# Screens deposited in PubChem by several laboratories.
# Shown are actives, neighbours in structure and some others; about 27% of the full set was active somewhere.
# sEH inhibitor: soluble epoxide hydrolase inhibitors, primary screen, biochemical, human sEH | AID 707, 2007 | Bifunctional epoxide hydrolase 2 (Homo sapiens), P34913 | inhibition, % at 2 µM | hit rate 0.34% among 91,000 | recombinant human sEH enzymatic activity assay; in the data active = inhibition above about 80%
# Target sequence (P34913 whole entry, looked up): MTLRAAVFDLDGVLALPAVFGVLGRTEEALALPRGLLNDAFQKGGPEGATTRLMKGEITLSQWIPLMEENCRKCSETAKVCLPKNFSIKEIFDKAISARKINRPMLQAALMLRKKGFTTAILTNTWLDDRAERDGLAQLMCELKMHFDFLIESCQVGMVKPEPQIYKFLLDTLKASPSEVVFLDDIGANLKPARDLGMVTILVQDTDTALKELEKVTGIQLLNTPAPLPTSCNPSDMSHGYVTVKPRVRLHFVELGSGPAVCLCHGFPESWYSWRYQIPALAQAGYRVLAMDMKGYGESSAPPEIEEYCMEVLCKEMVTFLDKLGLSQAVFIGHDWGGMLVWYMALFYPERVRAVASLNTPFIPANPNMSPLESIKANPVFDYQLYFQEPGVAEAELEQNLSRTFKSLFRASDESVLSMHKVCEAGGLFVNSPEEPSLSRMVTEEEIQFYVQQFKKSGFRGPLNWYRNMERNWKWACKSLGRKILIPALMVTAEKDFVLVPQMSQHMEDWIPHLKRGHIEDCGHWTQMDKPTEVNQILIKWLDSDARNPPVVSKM
# CYP2C9 inhib: blockers of cytochrome P450 2C9 activity – biochemical, luminescence, ADME assay, primary screen; P11712; CYP2C9 Supersomes, luciferin-H conversion; inhibition, % at 5 µM; hit rate 20% among 96,000; AID 777, 2007;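 active = blocking of liver enzyme CYP2C9 beyond about 50% at 5 µM, limit read from the data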
# CYP2C19 inh: blockers of cytochrome P450 2C19 activity – biochemical, luminescence, ADME assay, primary screen. inhibition, % at 5 µM. AID 778, 2007. hit rate 21% among 96,000. P33261. CYP2C19 Supersomes, luciferin-H EGE luminescence, 30 min;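 active = CYP2C19 inhibition above a set limit at 5 µM in the primary screen, cut at about 50% in these data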;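 also: plate controls were negative control wells for no effect and 2.5 mM tranylcypromine positive control for full effect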
# CYP2C9 activ: human CYP2C9 activators, primary screen, biochemical, luminescence | Cytochrome P450 2C9 (Homo sapiens), P11712 | recombinant CYP2C9, luciferin-H conversion; stronger effect = higher value; factor 1 = untreated enzyme, 0 = blocked | activation factor at 5 µM | hit rate 1.4% among 96,000 | AID 1024, 2008;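 active = activation factor of 2 or more for CYP2C9 at a 5 µM dose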;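 also: 0 = sulfaphenazole-blocked wells and 1 = vehicle-only wells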
# CYP2C19 activ: human CYP2C19 activators, primary screen, biochemical, luminescence | Cytochrome P450 2C19 (Homo sapiens), P33261 | recombinant CYP2C19, luciferin-H EGE luminescence; stronger effect = higher value; 0 = fully inhibited enzyme, 1 = untreated enzyme | activation factor at 5 µM | 96,000 tested, under 10 active;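 active = activation factor of at least 2 at 5 µM in the primary screen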;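 also: 0 = wells with 2.5 mM tranylcypromine and 1 = vehicle-only wells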
# sEH activator: soluble epoxide hydrolase activators, primary screen, biochemical, human sEH | AID 717, 2007 | purified human sEH enzymatic activity, activator screen | activation, % at 2 µM | hit rate 0.04% among 91,000; in the data active = activation above about 37%
# An asterisk follows results filed as active; · = not tested or not shown.
SMILES,sEH inhibitor,CYP2C9 inhib,CYP2C19 inh,CYP2C9 activ,CYP2C19 activ,sEH activator
CSc1nc(N(C)NC(=O)c2ccccc2)c2ccccc2n1,2,65*,88*,0.3,0.1,0
COc1ccc(N2C(=O)c3ccccc3NC23C(=O)N(C)c2ccccc23)cc1 (stereo not given),2,31,6,0.7,0.9,0
COc1ccccc1-c1nnc(NC(=O)C(C)C)s1,·,20,28,0.8,0.7,·
O=C1CC(c2cccc(Cl)c2)C(n2cncn2)C(=O)C1C1NCCc2ccccc21 (stereo not given),4,5,-1,0.9,1,-3
C=CCN1CN(S(=O)(=O)c2cccs2)c2nc3ccccc3nc21,-11,17,63*,0.8,0.4,12
CNC(=S)NCc1ccc(Cl)cc1,-4,·,·,·,·,2
O=[N+]([O-])c1ccc(Oc2c(F)c(F)nc(N3CCCC3)c2F)cc1,11,5,40,1,0.6,-9
Fc1ccccc1COc1ccc(/C=N/NC(=S)NCc2ccccc2)cc1,-4,·,·,·,·,3
O=C(c1cccnc1)N1C2CCC1CC(O)(c1ccc(F)cc1)C2 (stereo not given),-15,12,52*,0.9,0.5,16
N#Cc1cc(N)ccc1Sc1ccccc1,-4,-104,46,2*,0.5,6
CCOc1ccc(OCCCCNCCN)cc1,1,4,6,1,0.9,-1
Cc1cc2ccccn2c1C(=O)c1nc(N2CCOCC2)ncc1Cl,-7,-2,46,1,0.5,7
COc1cccc(N2CCN(C(=O)c3ccc(=O)oc3)CC2C)c1 (stereo not given),-4,33,24,0.7,0.8,3
CCCC(=O)C1=C(O)C(C(=O)OC)C(C)(C)CC1=Nc1ccccc1 (stereo not given),-12,82*,87*,0.2,0.1,14
COCC(=O)Nc1nc2ccccc2s1,-5,-16,5,1.2,0.9,6
Cc1ccc(NC(=O)CCNS(=O)(=O)c2cccc3nonc23)cc1,·,26,41,0.7,0.6,·
Cc1ccc(C(C(=O)NC2CCCCC2)N(CCC(C)C)C(=O)CNC(=O)c2ccco2)o1 (stereo not given),-2,34,53*,0.7,0.5,3
CC(=O)Oc1ccc(NC(=O)CSc2ccccc2)cc1,6,53*,69*,0.5,0.3,-3
O=C(COc1ccc(-n2cnnn2)cc1)N1CCN(c2ccc(F)cc2)CC1,-30,2,-2,1,1,30
O=C(NCc1ccco1)c1cc2nc(-c3ccc4c(c3)OCO4)cc(C(F)(F)F)n2n1,-16,83*,77*,0.2,0.2,17
CC1=CC(C)(C)Nc2ccc(OC(=O)C(Cc3ccccc3)N3C(=O)c4ccccc4C3=O)cc21 (stereo not given),-11,56*,8,0.4,0.9,12
Cc1ccc(OCC(=O)Sc2ccc(C)cc2)cc1,4,46,52*,0.5,0.5,-6
Cc1ccc(S(=O)(=O)NCc2ccco2)cc1C,·,-172,80*,2.7*,0.2,·
CC(C)Cn1c(SCC(=O)NC2CCCc3ccccc32)nc(O)cc1=O (stereo not given),·,-2,1,1,1,·
CC(C)c1cc(C(N)=O)c(NC(=O)c2cccc(COc3ccc(Cl)cc3)c2)s1,-1,72*,74*,0.3,0.3,3
SMILES,sEH inhibitor,CYP2C9 inhib,CYP2C19 inh,CYP2C9 activ,CYP2C19 activ,sEH activator
CC1CC1C(=O)OCC(=O)NCc1ccc(Cl)cc1Cl (stereo not given),11,30,100*,0.7,0,-11
Cc1ccc(-n2c(CCc3ccccc3)nnc2SCC(=O)NCc2ccccc2)cc1C,-24,48,67*,0.5,0.3,24
COc1cccc2cc(C(=O)N3CCN(c4ccccc4F)CC3)c(=O)oc12,-8,51*,36,0.5,0.6,10
COc1ccc2[nH]cc(C(O)CN3CCC(C(N)=O)CC3)c2c1 (stereo not given),7,2,-8,1,1.1,-6
CCOC(=O)c1sc(NC(=S)NC(=O)CC(C)C)cc1C,4,-8,-8,1.1,1.1,-3
CC(=O)Nc1nc(C)nc(C)c1C(C)=O,-2,-1,1,1,1,4
CCC(=O)Nc1cccc(NC(=O)CSc2nnc(-c3ccc(NS(C)(=O)=O)cc3)n2CC)c1,4,54*,36,0.5,0.6,-4
Cc1c(/C=N\NC(=O)c2csc3ccccc23)cnn1C,36,-11,25,1.1,0.8,-34
COC(=O)c1[nH]c2cccc(OC)c2c1NC(=O)CN1CC2(C)CC1CC(C)(C)C2 (stereo not given),-3,-1,2,1,1,2
COc1ccc(S(=O)(=O)N2Cc3ccccc3CC2C(=O)N2CCOCC2)cc1OC (stereo not given),·,3,-6,1,1.1,·
O=c1cnn(-c2ccccc2)c(-c2ccccc2)c1,17,31,-2,0.7,1,-18
CCOc1cc(N2CCOCC2)c(OCC)cc1NC(=O)c1ccc(=O)n(Cc2ccccc2)n1,·,4,0,1,1,·
CCOC(=O)C1CCN(C(=O)Cn2cccc2C(=O)c2ccccc2)CC1,-3,3,6,1,0.9,4
CCOc1ccc2nc(NC(=O)c3ccoc3C)sc2c1,2,85*,100*,0.2,0,-2
CC1CCc2c(sc(N)c2C(=O)OC(C)C)C1 (stereo not given),1,-44,10,1.4,0.9,-3
COc1ccc(Nc2nnc(Cc3ccc(Cl)cc3)c(=O)[nH]2)c(OC)c1,·,62*,39,0.4,0.6,·
COc1ccccc1OCc1nnc(SCC(=O)NCc2ccco2)n1-c1ccccc1,-3,·,·,·,·,5
COc1cccc(-c2cc3c(=O)n(-c4ccccc4)c(=S)[nH]c3s2)c1,12,7,-13,0.9,1.1,-14
COc1ccc(-c2nnc(-c3cc4c(ccc5ccccc54)oc3=O)o2)cc1,-28,56*,68*,0.4,0.3,27
CN(Cc1ccccc1)Cc1nc2c([nH]1)c(=O)[nH]c(=O)n2C,·,-25,-14,1.2,1.1,·
COc1ccc(C2=Nn3c(nnc3-c3ccccc3)SC2)cc1OC,19,30,72*,0.7,0.3,-17
COc1ccc(S(=O)(=O)N2CCc3ccccc32)cc1C(=O)OCc1c(C)noc1C,-4,99*,95*,0,0.1,4
CCC(=O)Nc1ccc2c(c1)C(=O)c1ccccc1C2=O,6,58*,6,0.4,0.9,-3
